Many of the other results were omitted from the sample, so hits are more common in it than they were.
CBX7 inh: CBX7 inhibition, primary AlphaScreen; 66,000 compounds, 1.1% hits; normalised signal (fraction of DMSO) (test concentration not listed); O95931; AlphaScreen His6-CBX7 / biotin-H3K27me3 peptide binding; active compounds read low; in the data active = normalised signal below about 0.5
Target sequence (O95931 whole entry, looked up): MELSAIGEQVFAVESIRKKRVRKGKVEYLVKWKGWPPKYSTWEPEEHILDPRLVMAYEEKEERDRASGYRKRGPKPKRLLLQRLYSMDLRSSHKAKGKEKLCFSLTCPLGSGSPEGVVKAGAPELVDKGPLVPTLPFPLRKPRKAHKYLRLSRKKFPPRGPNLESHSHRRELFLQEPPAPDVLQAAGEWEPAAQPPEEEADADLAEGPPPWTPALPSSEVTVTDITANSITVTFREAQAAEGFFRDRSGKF
A number is an active result; i = inactive; ! = not active in a repeat.

SMILES | CBX7 inh
CN(C(=O)Cc1nc(N)n[nH]1)C1(C(=O)Nc2ccccc2)CCCCC1 | 0.0266
Cc1nnc(NC(=O)c2ccc(S(=O)(=O)N(C)Cc3ccccc3)cc2)o1 | 0.0081
Cc1ccc(CNc2ccc3c(c2)ncn3C)cc1 | i
COc1ccc(OC)c(-c2cc(C(=O)N3CCCCC3)no2)c1 | i
Cc1ccc(OCCCn2cnc3cc(C)c(C)cc32)cc1 | i
Cc1c(NC(=O)c2ccccc2F)cccc1-c1nc2ccccc2s1 | i
Cc1c(NC(=O)c2ccccc2F)cccc1-c1nc2cc(Cl)ccc2o1 | i
Cc1ccc(Cl)cc1N1CCN(CCNC(=O)Nc2cccc3ccccc23)CC1 | i
CCCn1cnc2cc(NCc3ccc(OCC)cc3)ccc21 | 0.45
Cc1nc(C)c(-c2csc(Nc3cccc(O)c3)n2)s1 | i
CC(C)COc1ccc(N2CC(C(=O)Nc3ccc(Cl)cc3Cl)CC2=O)cc1 (centres undefined) | i
CC1CCN(Cc2cc(Cl)c3cccnc3c2O)CC1 | 0
COc1ccc(-n2cnc3cc(NCc4cccc5ccccc45)ccc32)cc1 | 0.311
Cc1nc2c3ccccc3nc(NCc3ccc4c(c3)OCO4)n2n1 | i
OC1CCCCc2c1[nH]c1ccc(C3CCCCC3)cc21 (centres undefined) | i
Cc1c(C(=O)NCCC(C)C)oc2ccc(S(=O)(=O)N3CCC4(CC3)OCCO4)cc12 | i
COCc1nnc(NC(=O)c2ccc(S(=O)(=O)N(CCC#N)CCC#N)cc2)o1 | 0.0627
COc1ccccc1Nc1nc(-c2sc(NC(C)=O)nc2C)cs1 | i
CC(C)(C)n1cnc2cc(NCc3cccc4ccccc34)ccc21 | i
COc1ccc(S(=O)(=O)CCC(=O)N2CCNc3ccccc3C2)cc1 | i
COc1ccc(C2C(=O)N(CCc3ccccc3)CC(=O)N2C2CCCc3ccccc32)cc1 (centres undefined) | i
Cc1ccccc1Nc1nc(-c2sc(N)nc2C)cs1 | i
COc1ccc(Nc2cc(C(=O)N3CCCC3)c3ccccc3n2)cc1 | i
CCN(CCCNC(=O)Cc1cn(C)c2ccccc12)c1cccc(C)c1 | 0.316
COCCN(CCOC)S(=O)(=O)c1ccc(C(=O)Nc2nnc(-c3ccc(F)cc3)o2)cc1 | 0.025
SMILES | CBX7 inh
Cc1cccc(Nc2nc(-c3sc(C)nc3C)cs2)c1 | 0.447
CCOc1ccc(C(=O)Nc2ccccc2-c2nc3ccccc3[nH]2)cc1 | i
O=C(Nc1nc2c(Cl)cccc2s1)c1ccc(S(=O)(=O)N2CCCC2)cc1 | i
COc1ccc(-c2nnc(NC(=O)c3ccc(Cl)cc3)o2)cc1 | i
COC(=O)CNC(c1ccccc1)c1cc(C)ccc1NC(=O)c1cc(OC)c(OC)c(OC)c1 (centres undefined) | i
CCOc1ccccc1CNC(=O)CCc1cn(C)c2ccccc12 | i
CC(C)CC(=O)NC(c1ccccc1)c1ccc2cccnc2c1O (centres undefined) | 0.044
Cc1ccc(CSc2nc3ccncc3n2CC(=O)Nc2ccc(C)cc2C)cc1 | i
COc1cc(OC)cc(-c2nnc(NC(=O)c3ccc(S(=O)(=O)N4CCC(C)CC4)cc3)o2)c1 | i
COc1ccc(OC)c(CCNC(=O)Cn2ncc3c2-c2cc(C)ccc2OC3)c1 | i
Cc1c(NC(=O)c2cc3ccccc3o2)cccc1-c1nc2cc(Cl)ccc2o1 | i
CC1CCN(S(=O)(=O)c2ccc(C(=O)Nc3nnc(-c4cccs4)o3)cc2)CC1 | i
CC(=O)c1cccc(Nc2nc(-c3cccs3)cs2)c1 | i
COC(CNC(=O)CN1CCN(Cc2ccc(C)cc2)C1=O)OC | i
Cc1cccc(-c2noc(-c3ccc(C)c(C)c3)n2)c1 | i
O=C1C2C3C=CC(CO)(O3)C2C(=O)N1c1cc(C(F)(F)F)ccc1Cl (centres undefined) | i
Cc1ccccc1OCCn1c(=O)n(C)c2ccccc21 | i
Cc1ccccc1NCc1nc2ccccc2n1C | i
OC(COc1ccccc1Cl)Cn1cnc2ccccc21 (centres undefined) | 0.25
CCCCN(CCCNC(=O)Cn1nc(-c2ccc(C)cc2)ccc1=O)c1ccccc1 | i
CCCCN(CCCNC(=O)c1cc(-c2ccncc2)nc2ccccc12)c1ccccc1 | i
O=C(NCc1ccc(Cl)cc1)c1cnc2ccccn2c1=O | i
COc1ccc(C2C(C(=O)Nc3ccc(F)cc3F)CCC(=O)N2c2ccc3c(c2)OCO3)cc1 (centres undefined) | i
Cc1ccn2c(NC3CCCC3)c(-c3ccncc3)nc2c1 | i
CCOC(=O)c1cc(-c2cc(OC)c(OC)c(OC)c2)no1 | i

Screens: PubChem BioAssay, Bradner/Qi Labs at DFCI
